# The campaign covered roughly 2,300 compounds. About 430 (19%) were called active.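 How the source made its calls: active means remaining agonist calcium response no higher than 100% minus 3 SD of agonist-only control wells, with starting fluorescence near control levels; inactive means the rest.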 The list is a sample of the results.
# Target: Mas-related G-protein coupled receptor member X1 (Homo sapiens) (UniProt Q96LB2)
# Test: MrgX1 receptor antagonists, duplicate retest, confirmation, HEK293 cells, Fluo-4 calcium flux (AID 602420)
# Details: MrgX1-HEK293, BAM8-22 calcium flux, at 10 µM; hits give low values
# Mas-related G-protein coupled receptor member X1 (Homo sapiens), sequence (Q96LB2 whole entry, looked up): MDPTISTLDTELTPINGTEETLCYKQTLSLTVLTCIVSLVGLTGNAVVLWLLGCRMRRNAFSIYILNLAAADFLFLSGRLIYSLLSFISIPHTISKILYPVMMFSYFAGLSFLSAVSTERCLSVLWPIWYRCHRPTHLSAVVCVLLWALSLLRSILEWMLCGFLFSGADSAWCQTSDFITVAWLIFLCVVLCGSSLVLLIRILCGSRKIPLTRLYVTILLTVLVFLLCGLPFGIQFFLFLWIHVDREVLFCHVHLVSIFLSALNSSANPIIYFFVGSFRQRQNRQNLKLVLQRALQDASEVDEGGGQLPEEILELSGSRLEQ
row,Compound,remaining BAM8-22 calcium response % of control (hits give low values)
1,CC(C)(C)n1c(=O)[nH]c2c(c1=O)CCC2,inactive
2,CCOC(=O)C1=C(O)CSC1=Nc1cccc(Cl)c1,inactive
3,COc1ccc(C(=O)CSc2n[nH]c(N)n2)cc1,inactive
4,O=C(COC(=O)C1CCN(S(=O)(=O)c2ccc3c(c2)OCCO3)CC1)Nc1ccccc1OC(F)F,inactive
5,CC(Oc1ccc(F)cc1)C(=O)Nc1ccccc1C(=O)NC1CC1 (stereo unspecified),inactive
6,O=c1cc(CSc2ccccn2)nc(N2CCN(c3ccccc3)CC2)[nH]1,inactive
7,CN(CC(=O)Nc1ccccc1Cl)C(=O)COc1cccc2c1OC(C)(C)C2,inactive
8,Cc1cccn2c(=O)c(/C=C3\SC(=S)N(CC(C)C)C3=O)c(NCCCOC(C)C)nc12,63.8% (active)
9,CCc1nnc(NC(=O)CSc2nc3c(c(=O)n2-c2ccccc2OC)SCC3)s1,inactive
10,COc1ccc(S(=O)(=O)N2CCOCC2)c(C)c1C,inactive
11,Cc1ccc2nc(-c3ccc(NC(=O)c4cccnc4)cc3)oc2c1,67.5% (active)
12,FC(F)Oc1ccc(NC(=S)NCc2ccco2)cc1Cl,inactive
13,COc1cccc(CCNC(=O)COc2cccc3c2OC(C)(C)C3)c1,inactive
14,O=C(CN1CCN(c2ccc(Cl)cc2)CC1)N1CCCC1,inactive
15,CCOc1cc(-c2conc2N)cc(OCC)c1OCC,inactive
16,Clc1ccc(C=NC23CN4CN(CN(C4)C2)C3)cc1,inactive
17,Cc1cc(C)cc(NC(=S)NCCc2c[nH]c3ccccc23)c1,inactive
18,O=C(c1ccc(O)cc1)c1ccc(C(=O)O)c(C(=O)O)c1,inactive
19,CCOC(=O)c1c(NC(=O)CSc2cn(CC)c3ccccc23)sc2c1CCC2,85% (active)
20,O=C(Cc1nc2ccccc2[nH]c1=O)c1ccc(Cl)cc1,64.3% (active)
21,CCOC(=O)Cc1csc(SCc2cc(=O)oc3cc(O)ccc23)n1,85.3% (active)
22,COc1cc(CCC(=O)Nc2ccncc2Cl)cc(OC)c1OC,inactive
23,O=C(Nc1ccc(Br)cc1F)C1CC(=O)N(C2CCCCC2)C1 (stereo unspecified),inactive
24,Cc1ccc(Cc2cnc(N)s2)o1,inactive

row,Compound,remaining BAM8-22 calcium response % of control (hits give low values)
1,CCCCC(=O)Nc1ccc2c(c1)C(=O)NC2=O,inactive
2,O=C(COc1ccc(Cl)cc1)NC(=S)Nc1ccccc1N1CCOCC1,inactive
3,Cc1ccc(Nc2nc(-c3ccc(O)cc3O)cs2)nc1,82.3% (active)
4,COc1ccc(C(=O)NC2CCCc3c2cnn3-c2cccc(C)c2C)c(OC)n1 (stereo unspecified),28.5% (active)
5,O=C(O)CSC(NC(=O)c1cccnc1)(C(F)(F)F)C(F)(F)F,inactive
6,CC(=O)N(C)c1ccc(NC(=O)C(F)(F)F)cc1,inactive
7,COc1ccc(S(=O)(=O)N2CCN(C(=O)NC3CCCCC3)CC2)cc1,inactive
8,N#CC1=C(N)Oc2c(sc3ccccc23)C1c1ccco1 (stereo unspecified),inactive
9,Cc1cc(Nc2cc(N3CCN(C)CC3)nc(Sc3ccc(NC(=O)C4CC4)cc3)n2)n[nH]1,84% (active)
10,COC(=O)c1sccc1NS(=O)(=O)c1ccc(F)cc1F,80% (active)
11,Cc1cc(Br)ccc1NC(=O)c1cnc(N2CCN(c3ccccn3)CC2)c2ccccc12,72.4% (active)
12,CCOC(=O)CNC(=O)CSc1nc2cccnc2n1CC,inactive
13,CC(C)NC(=S)Nc1cccc2cnccc12,82.2% (active)
14,CC(=O)N(C1=C(Cl)C(=O)c2ccccc2C1=O)c1ccc(C(=O)O)cc1,inactive
15,O=C(c1cccs1)C1C(c2ccc(Br)cc2)NC(=S)NC1(O)C(F)(F)F (stereo unspecified),inactive
16,CCC1CCCCN1CCNC(=O)c1[nH]c(C)c(C(C)=O)c1C (stereo unspecified),inactive
17,C=CCOc1cccc(C2C(C(=O)c3ccc(C)o3)=C(O)C(=O)N2c2nnc(C)s2)c1 (stereo unspecified),63.9% (active)
18,CCN(C(=O)CSc1nnc2ccccn12)C1CCS(=O)(=O)C1 (stereo unspecified),inactive
19,COc1cc(C2/C(=C(\O)c3ccc4c(c3)CC(C)O4)C(=O)C(=O)N2Cc2ccco2)ccc1O (stereo unspecified),inactive
20,CCOc1ccc(C(=O)NC2CCN(S(=O)(=O)CC)CC2)cc1,inactive
21,CC1CCN(S(=O)(=O)c2nnc(NC(=O)COc3ccccc3F)s2)CC1,inactive
22,O=C(NC1CCCCC1)C1c2ccccc2C(=O)N1Cc1ccco1 (stereo unspecified),inactive
23,O=C(Cn1c(-c2cncs2)nc2ccccc21)NC1CCCC1,inactive
24,Cc1cccc(-n2c(Cc3cc(=O)[nH]c(=O)[nH]3)nnc2SC(C)C)c1,inactive

row,Compound,remaining BAM8-22 calcium response % of control (hits give low values)
1,S=C(NCc1ccc(Cl)cc1)NC12CC3CC(CC(C3)C1)C2,68.5% (active)
2,Cc1ccc2nc(-c3ccc(NC(=O)CN(C)S(=O)(=O)c4ccccc4)cc3)sc2c1,inactive
3,c1ccc(-c2[nH]ncc2-c2nc3ccccc3[nH]2)cc1,inactive
4,O=C1CCCN1CCCNC(=S)Nc1ccc(F)c(Cl)c1,67.5% (active)
5,COCc1nnc(NC(=O)c2ccc3c(c2)OCO3)s1,inactive
6,CCOc1ccccc1C1CC(c2ccc(Cl)cc2)Nc2nc(N)nn21 (stereo unspecified),inactive
7,O=C(CN1CCN(c2ccccn2)CC1)NC1CCCCC1,inactive
8,COCC(C)NC(=O)c1ccc(Cl)c(Cl)c1 (stereo unspecified),inactive
9,Cc1ccc(C(C(=O)NC2CCCCC2)N(C(=O)c2csnn2)C2CC2)o1 (stereo unspecified),inactive
10,CCC(C)c1ccccc1N1CC(C(=O)N2CCN(S(=O)(=O)c3ccc(F)cc3)CC2)CC1=O (stereo unspecified),84.2% (active)
11,O=C(Nc1ccccc1Cl)N1CCN(c2ccc3nncn3n2)CC1,inactive
12,Cc1cc(=O)oc2cc(NC(=O)C3CC(=O)N(Cc4ccccc4)C3)ccc12 (stereo unspecified),inactive
13,CC(=O)Nc1ccc(OC(=O)COc2ccc(Br)cc2)cc1,inactive
14,Cc1nc(N2CCN(c3ccccn3)CC2)c2c(C)c(C(=O)Nc3ccc(F)c(Cl)c3)sc2n1,70.4% (active)
15,O=C1CCCc2c1nc(-c1cccc(Cl)c1)n2O,inactive
16,CCCCCCCCCCOC(=O)Cn1c(COc2ccc(C)cc2)[n+](C)c2ccccc21,inactive
17,CCCCCCCCCCOC(=O)Cn1c(COc2cccc(OC)c2)[n+](C)c2ccccc21,53.5% (active)
18,CCOC(=O)Nc1ccc2c(c1)N(C(=O)CCN1CCN(CCO)CC1)c1ccccc1CC2,inactive
19,COc1ccc(C(=O)Nc2c(N)nc(SCC(=O)N3CCC(C)CC3)[nH]c2=O)cc1OC,83.1% (active)
20,COc1cccc(CNC(=O)C2CCN(S(=O)(=O)c3cccc4cccnc34)CC2)c1,inactive
21,CCOC(=O)c1cn(Cc2cccc(C)c2)nn1,inactive
22,O=C(CSc1ncccn1)NC(=O)NCc1ccccc1,inactive
23,CCNC(=O)c1c(O)c2cccc3c2n(c1=O)CC3,inactive
24,O=C(Nc1ccc(Cl)cc1)Nc1ccc(Oc2cccnc2)nc1,80.3% (active)

row,Compound,remaining BAM8-22 calcium response % of control (hits give low values)
1,Cc1ccc(CS(=O)(=O)c2ncc(Cl)c(C(=O)Nc3nnc(C)s3)n2)cc1,81.2% (active)
2,O=C(C1CCN(S(=O)(=O)c2cnc[nH]2)CC1)N1CCN(Cc2ccc3c(c2)OCO3)CC1,inactive
3,CCS(=O)(=O)c1ccc2c(c1)N(S(=O)(=O)c1ccccc1)CC(C(=O)O)O2 (stereo unspecified),inactive
4,Cc1nn(-c2ccccc2)c2c1C(c1ccc(F)cc1)C(C#N)=C(N)O2 (stereo unspecified),inactive
5,CCOc1ccc(NC(=O)CCNC(=O)c2ccc(Br)cc2)cc1,inactive
6,CCc1cc(=O)oc2cc(C)cc(OCC(=O)N3CCC[C@@H]3C(=O)O)c12,inactive
7,O=C(Cc1ccccn1)c1ccc(O)cc1O,77.8% (active)
8,O=C(CSc1nncn1-c1cccnc1)N1CCOCC1,inactive
9,CC(C)OCCCNc1ncnc2c1[nH]c1ccc(F)cc12,inactive
10,O=C(CSc1c2c(nc3ccc(Cl)cc13)CCCC2)NCc1ccco1,inactive
11,CN(c1cccc(NC(=O)Nc2ccc(Cl)cc2)c1)S(C)(=O)=O,44.9% (active)
12,CN(C)CCn1c(=S)[nH]c2ccc(Cl)cc2c1=O,inactive
13,Clc1ccc(-c2nc3ccccn3c2CN2CCSCC2)cc1,inactive
14,C=CCNC(=O)c1cc(-c2ccccc2O)on1,84.3% (active)
15,Cc1ccc(-c2nn(C(C)(C)C)c3ncnc(N)c23)cc1,inactive
16,Cc1nccn1CCC1CCCCN1C(=O)CCc1nnc(-c2ccsc2)o1 (stereo unspecified),inactive
17,COCCCNC(=O)C1CCN(c2ccc(N3CCOCC3)nn2)CC1,inactive
18,COc1ccccc1Oc1nc(-c2cccnc2)nc2ccccc12,inactive
19,COc1ccc([N+](=O)[O-])cc1NC(=O)COC(=O)/C=C/c1ccco1,inactive
20,CCCCOC(=O)CNc1nnc(SCC(=O)OCC)[nH]c1=O,70.5% (active)
21,C(=N\n1cnnc1)/c1cccnc1,inactive
22,Cc1ccc(C(=O)COC(=O)CCN2C(=O)C3C4CC(C(Br)C4Br)C3C2=O)cc1 (stereo unspecified),inactive
23,FC(F)(F)c1cc(-c2cccs2)nc(NCc2ccco2)n1,inactive
24,CCN(CC)c1ccc(C2C3CCCCC3(O)CCN2CC(=O)Nc2ccccc2)cc1 (stereo unspecified),inactive

row,Compound,remaining BAM8-22 calcium response % of control (hits give low values)
1,CCc1cc2c(SCC(=O)Nc3ncc(Cl)c(C)c3Cl)ncnc2s1,inactive
2,COCCNC(=O)Nc1ccc2nc(-c3ccco3)c(-c3ccco3)nc2c1,inactive
3,CCOC(=O)C1=C(O)/C(=C/c2cc(C)n(-c3ccccc3)c2C)N=C1C,inactive
4,CCN(CC)CC(=O)Nc1nn(-c2ccccc2)nc1C(N)=O,inactive
5,COc1ccc(-n2c(SCC(=O)NCc3ccco3)nnc2-c2c[nH]c3ccccc23)cc1,inactive
6,CCSc1nsc(NC(=O)Nc2cccc(C(C)=O)c2)n1,inactive
7,Cc1cc(C)n(CCNC(=O)CC2C(=O)NCCN2Cc2ccc(C)o2)n1 (stereo unspecified),inactive
8,COC(=O)c1c(NC(=O)c2c(Cl)cnn2C)sc(C)c1C,inactive
9,CN1C(CC(=O)Nc2ccc(Br)cc2)c2ccccc2CC1(C)C (stereo unspecified),inactive
10,CCOC1CCCCC1NS(=O)(=O)c1ccc(Cl)cc1 (stereo unspecified),inactive
11,CCOC(=O)c1c(C)[nH]c(=S)c(C#N)c1-c1ccccc1,inactive
12,O=S(=O)(c1ccc2ccccc2c1)N1CCN(S(=O)(=O)N2CCOCC2)CC1,inactive
13,CCOC(=O)c1c(NC(=O)CNC2CCCc3ccccc32)sc(C(N)=O)c1C (stereo unspecified),inactive
14,Cc1cccc(NC(=O)COc2ccccc2C)n1,inactive
15,Cc1ccc2cc(/C=N/Nc3ccc(C(=O)O)cc3)c(Cl)nc2c1,37.2% (active)
16,Cc1nn(-c2ccccc2)c(C)c1NC(=O)COc1ccc(Cl)cc1Cl,inactive
17,C=CCSc1nc(Cc2ccc(Cl)cc2)nc2ccccc12,inactive
18,CCc1ccc2nc3sc(C(=O)Nc4nnc(CC)s4)c(N)c3cc2c1,inactive
19,C=CCNC(=O)c1csc(-c2ccccc2)n1,inactive
20,COc1cc2c(cc1O)C(SC)=NC(C)(C)C2,85.2% (active)

# Source: PubChem BioAssay AID602420 (Johns Hopkins Ion Channel Center, 2012)
